Here are results for 22 molecules from publication PMC12136788.

Where a chain is given by its changes, count along the chain named. In all, about 24,000 sequences were measured (“enrichment r”: median about 0.99, highest 2% from about 3.7 on). Many of the other results were omitted from the sample, so the highest values are more common in it than they were.

T1: UNK ZnF1-3 (human, UniProt Q9C0B0 31-174)
T1 sequence: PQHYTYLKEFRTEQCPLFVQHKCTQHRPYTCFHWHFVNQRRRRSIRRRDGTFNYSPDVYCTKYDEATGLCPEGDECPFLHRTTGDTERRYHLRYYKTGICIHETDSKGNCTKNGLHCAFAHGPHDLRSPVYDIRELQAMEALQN

B1: chr3:10015032:10015033:+_ENSMUSG00000027533_ENSMUST00000029046|mus_mus|mus_mus_mus_hu_True|1_28 (ssRNA)
RNA: GGGAGUUCUACAGUCCGACGAUCGUUUUUACCAUCACAAGUGAUGAUACAAUCUGGCUUGGCCAUUGCGCCCAUUUUUCGCAAAGCUAUUCCCACUCCUAGCUCCUUCAUGUACUCAUCAAAGCCUUUGCUGUCCAUCAGGCGCAACAGAGGAUUGAGCAUCA
B2: chr7:151048522:151048523:+_ENSG00000013374_ENST00000566856|hu_mus|hu_hu_hu_mus_True|18_78 (ssRNA)
RNA: GGGAGUUCUACAGUCCGACGAUCCUGUUUCUUAUUUAUUACGAUCUUGAUGUAAUUUUCUUGAAGUCCGAAAGUUUCAGCUAUUUGACACCUCAGGUCUCUACCAGUGACAUGCAAUCGGGUCUCCAACAAGCUUUUCUUAUCCAACAGAGGAUUGAGCAUCA
B3: chr11:46405157:46405158:+_ENSG00000110492_ENST00000395566|hu_hu|hu_hu_hu_mus_False|1_98 (ssRNA)
RNA: GGGAGUUCUACAGUCCGACGAUCCCCUCCCCACUUUGGCUGGGGAGUGUGGGCGUGAGAGGACAGGCGUGAUUGACAGAGCUGACAGGAAGACAAAAGGCACUGGUGGGUUAUAUCUUGGGCCUGUGGGAGAGGAGGCGUGGGCAACAGAGGAUUGAGCAUCA
B4: chr19:7991675:7991676:-_ENSG00000104980_ENST00000595831|hu_hu|motif|central (ssRNA)
RNA: GGGAGUUCUACAGUCCGACGAUCCCAAAUCUCAGGCUUAUGCACAAGAUGGAAGAGCACUGUUAAAAUUAAAAAAUGGACCGGAAGUGGCUUGGCUGACGUGGCUAGCGGGCCACUGAGCCGCGGGUCCCGGGUCCCACCCUGCAACAGAGGAUUGAGCAUCA
B5: 193332725_193333477_540_CDS_ENSG00000198836_ENST00000392438|human|control|control (ssRNA)
RNA: GGGAGUUCUACAGUCCGACGAUCCCACUGAUCAAAAGUCUUUUUGGCUGUGUAGCCACCCCCAACAGCCGAUCCUAGUAUGAGAUAGCGAAGUUUUAAGAGUCUCGUAGCUAAUCUUGCUGGCCAAAAAUUCCUGCGAGGCUGCAACAGAGGAUUGAGCAUCA
B6: chr9:100883651:100883652:-_ENSG00000106789_ENST00000375077|hu_mus|FALSE|FALSE (ssRNA)
RNA: GGGAGUUCUACAGUCCGACGAUCUCCCAAGGCAAGAAGGAAGGAGCCGAGGGCGGCUUUGCUGCUUGGGUGGUCACUGUGUCAGGGGGCAGUGUUGCUCCAUUAGCCCAAGAACAUAAAAACAUAAUCUUAAAAAAAUAUGACCAACAGAGGAUUGAGCAUCA
B7: chr7:54825262:54825263:-_ENSG00000132432_ENST00000352861|hu_hu|motif|central (ssRNA)
RNA: GGGAGUUCUACAGUCCGACGAUCCCGACUUGGCUCAACAAACUGCAUUACCUGAUCCAUGACUGCCUACCCAACCGACACCGGAAAUGCCAGGGACACGUAGCACUGGAGCUUGCUGAUGGAGGCCCACCGGAACCGGAAUCCCAACAGAGGAUUGAGCAUCA
B8: chr19:7991675:7991676:-_ENSG00000104980_ENST00000595831|hu_hu|FALSE|FALSE (ssRNA)
RNA: B4 RNA with G82U, G83A
B9: chr1:129704038:129704039:+_ENSMUSG00000026349_ENSMUST00000027587|mus_mus|FALSE|FALSE (ssRNA)
RNA: GGGAGUUCUACAGUCCGACGAUCAGGCCAAAGCUGCCCUCCAAGUGUCGGUUGGCCUGCAUUAAUUACAGCUGUGCCUGCACACUUGUCUCAACAUCAAGUACUGAGGGAAAACGGGAAUGCACUCUGCCUCUGGUCAGUACACAACAGAGGAUUGAGCAUCA
B10: chr10:110404880:110404881:-_ENSMUSG00000035798_ENSMUST00000041723|mus_hu|motif|central (ssRNA)
RNA: GGGAGUUCUACAGUCCGACGAUCGUUUUUGUGAUACUUGUCACCAAGGUUAACUGAAACAUUGAAUGUUAAAAGCAAUCGGGUUGGAUCCACACUAUGUGUUCUAUAUGCUGCCCACAUUAAAGGCGUCAUUCCAUUCUGAUCCAACAGAGGAUUGAGCAUCA
B11: 23688267_23688387_1410_3pUTR_ENSMUSG00000048439_ENSMUST00000049887|mouse|control|control (ssRNA)
RNA: GGGAGUUCUACAGUCCGACGAUCUGAAUUUGUGGUGUUCUGCUGCUCAGCUUCCCAGACUGUAGGCAUGCAGGACAUGCCUGGCUAAGGCAUUCUUUCUGUAUUUAAACCUGACCUUUAUACAGUCAGAAGCUCGACCGGUGGCAACAGAGGAUUGAGCAUCA
B12: chr2:228221723:228221724:+_ENSG00000168958_ENST00000354503|hu_mus|FALSE|FALSE (ssRNA)
RNA: GGGAGUUCUACAGUCCGACGAUCGACCAUUUCUCUUUUAGCACGCUCUUUAUUCUCCUCUUCCAGAAGUUGGAGACGUCUAUUUAAUUUGAUUAUCUGACGUCUUAAUGAAGCUGCAUCUACCACAGUCAUGUCAUCUGAAGCCAACAGAGGAUUGAGCAUCA
B13: 60766941_60767061_3855_CDS_ENSG00000011028_ENST00000303375|human|control|control (ssRNA)
RNA: GGGAGUUCUACAGUCCGACGAUCGAAGGCCUGGGUGUAGGGGUCGGGCACGUAGGCCAGGCUGGCAUUGCGGCUCUCACACAGCAGGAGGGCAUCGUGCCAGCGCAGCGGCUUCUGAAGCAGCCGGAAGGUGCCGUUGAGGUACAACAGAGGAUUGAGCAUCA
B14: chr3:196311055:196311056:+_ENSG00000174013_ENST00000440469|hu_hu|FALSE|FALSE (ssRNA)
RNA: GGGAGUUCUACAGUCCGACGAUCGACCUUUGGAAGUCCUCUAAAAGCAACCCCCAGGAACUCAUAUCCACGUUCAAAAGCUAAAGUCUUAUCUUCCAUGUCCAAGAUGACUCGAAUUCUUUCUCCUAUCUGAUAUUUUGGUGCCAACAGAGGAUUGAGCAUCA
B15: 32740819_32743422_11525_CDS_ENSG00000115760_ENST00000421745|human|control|control (ssRNA)
RNA: GGGAGUUCUACAGUCCGACGAUCCAGCAUCAACUGUAAAAAUAAUCUUCGUAUAAACCCUGAAAUGUUCCCAGAUGUUGGAAGGUUCCCUCUUUGAGGAGAUGUCUGAAAUAGUUCACAAAGAACCUGUGCCAUCAGCUUUUGCAACAGAGGAUUGAGCAUCA
B16: 112506700_112506820_3235_3pUTR_ENSMUSG00000032727_ENSMUST00000109272|mouse|control|control (ssRNA)
RNA: GGGAGUUCUACAGUCCGACGAUCAAUAAAUACCCUCCCGUCCAGUCACUAGGACCACUACCUCCUACCUACUCUUCAGCACGACCUUGAAGCGACUCACACUUAUAAACAGCAACACAACUAGGAAAAUAAAAAAAAAAAUCACAACAGAGGAUUGAGCAUCA
B17: chrX:71549762:71549763:+_ENSMUSG00000019087_ENSMUST00000019231|mus_mus|mus_mus_mus_hu_False|28_98 (ssRNA)
RNA: GGGAGUUCUACAGUCCGACGAUCAAACCCGUGUACUCACUCUUAACAGCACAACAUCACCAGAAAACGAUAACGACAGCCAAGCAGGACAGACAGUUAAGUAGUACUUCCACACCUCCAAACUCAGGGAGCCCUAUAACCUUACAACAGAGGAUUGAGCAUCA
B18: chrX:71549762:71549763:+_ENSMUSG00000019087_ENSMUST00000019231|mus_mus|mus_mus_mus_hu_False|28_88 (ssRNA)
RNA: GGGAGUUCUACAGUCCGACGAUCAAACCCGUGUACUUCUUAUUGUUACAUCACCCCCACCAGAAAACGAUAACGACAGCCAAGCAGGACAGACAGUUAAGUAGUACUUCCACACCUCCAAACUCAGGGAGCCCUAUAACCUUACAACAGAGGAUUGAGCAUCA
B19: chr2:140009677:140009678:+_ENSMUSG00000027384_ENSMUST00000044825|mus_mus|FALSE|FALSE (ssRNA)
RNA: GGGAGUUCUACAGUCCGACGAUCGCUGCUAACCACCAGGUCAAACGUGUUUUCUUGGAAGGGAAGGAAUUCUUCAUCAGCUAAAAUAUUCACAGUAGGAAUAUCUGUUUCUAAAGAAUUUUUCAAAGCAUGCUCUGCAAUGUCCAACAGAGGAUUGAGCAUCA
B20: chr1:32661602:32661603:+_ENSG00000084652_ENST00000373610|hu_hu|FALSE|FALSE (ssRNA)
RNA: GGGAGUUCUACAGUCCGACGAUCCAGCAUCCCUCUUCCUUGGAAGGUCCUCAAUACAAACACUGUCAUGUGCAAAAAAAAAAGAAAAAGAAAAAAAAAAAAAAAGAAAAAGAAAUAAAGAAAAAAACACCUUCAGAAAUAAUCCAACAGAGGAUUGAGCAUCA
B21: chr3:41266445:41266446:+_ENSG00000168036_ENST00000349496|perfect_dup|FALSE|FALSE (ssRNA)
RNA: GGGAGUUCUACAGUCCGACGAUCCAUAGCAGCUCGUACCCUCUGAGCUCGAGUCAUUGCAUACUGUCCAUCAAUAUCAGCUACUUGUUCUUGAGUGAAGGACUGAGAAAAUCCCUGUUCCCACUCAUACAGGACUUGGGAGGUCAACAGAGGAUUGAGCAUCA
B22: chrX:140365796:140365797:-_ENSMUSG00000031285_ENSMUST00000033642|mus_mus|mus_mus_mus_hu_False|28_108 (ssRNA)
RNA: GGGAGUUCUACAGUCCGACGAUCCUUCUCAUUACUUAGUGCCUGCAAGGUUCUGGUUCGGUAGAAGCUACAGUGGGCGCUGUGAGUGGGGCUAGGCAACCCAUUCAUCCGUGACCCUCGCAUGUUCCUGGAUGUCUUAUCUCUCAACAGAGGAUUGAGCAUCA

This assay deals with T1, UNK ZnF1-3. The assay is described as follows: nsRBNS (natural sequence RNA bind-n-seq); RBNS binding buffer (assumed for nsRBNS): 25 mM Tris pH 7.5, 150 mM KCl, 3 mM MgCl2, 0.01% Triton X-100, 500 ug/ml BSA, 20 U/ml SUPERase-In, 4 C; UNK is unkempt and MSI1 is Musashi-1; names of the RNAs are library labels; protein concentration not given here; high values mean tight binding.
B1 returned a binding signal of 0.662 enrichment R.

For B2, the binding signal worked out at 0.639 enrichment R.

Turning to B3, the binding signal worked out at 2.22 enrichment R.

Turning to B4, the binding signal is 3.81 enrichment R.

The molecule B5 yielded a binding signal of 1.11 enrichment R.

As for B6, the binding signal is 2.88 enrichment R.

On to B7, for which the binding signal stood at 1.13 enrichment R.

As to B8, the binding signal was determined as 4.68 enrichment R.

Take B9: the binding signal came out at 0.746 enrichment R.

In turn, B10 came in with a binding signal of 0.601 enrichment R.

As to B11, the binding signal worked out at 0.457 enrichment R.

B12 came in with a binding signal of 0.795 enrichment R.

As for B13, the binding signal came to 0.939 enrichment R.

B14: the binding signal stood at 1.13 enrichment R.

The molecule B15 returned a binding signal of 1.97 enrichment R.

In turn, B16 had a binding signal of 4.38 enrichment R.

B17 showed a binding signal of 1.72 enrichment R.

For B18, the binding signal is 1.85 enrichment R.

Consider B19, for which the binding signal was 1.19 enrichment R.

The molecule B20 showed a binding signal of 4.33 enrichment R.

The molecule B21 returned a binding signal of 0.798 enrichment R.

With B22, the binding signal worked out at 0.752 enrichment R.
